# The panel holds about 83,000 compounds, 20% with a hit somewhere; the sample as a whole holds those more often.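 96-well plates, one dose, 48 hours. Percent growth reported; active if below 10.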 Values without a mark were called inactive. Calls of active or inactive are those of the source.
# System: U251 CNS
# Assay: NCI-60 one-dose screen, 48 h (100 = growth as untreated, 0 = no growth, -100 = all killed)
# Conditions: 10 µM unless noted
row,Compound,growth
1,COC(=O)/C(CCC=C(C)C)=C1\[C@@H](OC(C)=O)C[C@@]2(C)[C@H]1C/C(=N/O)[C@H]1[C@@]3(C)CC/C(=N\O)[C@@H](C)[C@@H]3CC[C@@]12C,91.5%
2,Nc1cccc(-c2ccc(COc3ccc(CC4SC(=O)NC4=O)cc3)cc2)c1 (centres undefined),45.9%
3,CCOC(=O)c1cnn(CC(C)O)c1NC(=O)NCc1cccc(F)c1 (centres undefined),97.4%
4,O=S(Nc1ccccc1)c1ccc(Cl)cc1 (centres undefined),95.1%
5,CCOC(=O)C1=C(CC(O)c2ccc(OC)cc2OC)NC(=O)NC1c1ccccc1 (centres undefined),106%
6,CCn1cc(C(=O)O)c(=O)c2cc(F)c(N3CCN(CC(=O)Nc4ccccc4)C(C)C3)c(F)c21 (centres undefined),102%
7,CCN(CC)c1ccc(-c2cc(-c3cc(OC)c(OC)c(OC)c3)nc(N3CCC(O)CC3)c2C#N)cc1,-32.5% (active)
8,C=C(C)[C@@H]1CC[C@]2(C)[C@H](C=CC3=C4C[C@@](C)(CO)CC[C@]4(C)CC[C@]32C)[C@@]1(C)CCCN,-64.5% (active)
9,CS(=O)/C(C#N)=C\C=C\c1cccc(Cl)c1 (centres undefined),17.3%
10,CC1=C(Cl)C(=O)c2cc(C)ccc2C1=O,96.2%
11,N#Cc1ccc(O)c(C2=NCC(c3ccc(-c4ccccc4)cc3)O2)c1 (centres undefined),4.51% (active)
12,CC[C@H](Nc1nc(N)nc(C)c1C#N)c1nc2cccc(CN(C)c3ncc(C(=O)NO)cn3)c2c(=O)n1-c1ccccc1,-69.6% (active)
13,Cc1nc2ccccc2c(/C=C/c2ccc(F)cc2)c1C(=O)/C=C/c1ccccc1,-7.24% (active)
14,O=C(CN1C(=O)S/C(=C\C(Cl)=C\c2ccccc2)C1=O)NC1CCS(=O)(=O)C1 (centres undefined),81.6%
15,Nc1[nH]nc2nc(-c3ccccc3)n3c4ccccc4nc3c12,102%
16,CC(C)(C)OC(=O)CN1CCc2c(sc3ncnc(N4CCN(c5ccc(F)cc5)CC4)c23)C1,85.5%
17,N#Cc1nn(-c2cc(=O)[nH]c3ccc(Br)cc23)c(N)c1C#N,106%
18,O=c1oc2ccccc2cc1-c1nn(-c2ccccc2)cc1-c1nn[nH]n1,104%
19,COc1ccc(/C=N/NC(=O)Cn2c(-c3ccc(S(C)(=O)=O)cc3)nc3ccccc32)cc1,106%
20,CC(C)n1c2ccc(Br)cc2c2c3c(c4c5ccccc5ccc4c21)C(=O)NC3=O,98%
21,CCOC(=O)C1=C(c2ccccc2)N=C2N(c3ccccc3)N=C(C(C)=O)N2C1c1ccc(F)cc1 (centres undefined),103%
22,COC1C(O)CC(OC2CC(OC3CC(O[C@@H]4C(=O)c5c(cc6cc(OC7CC(OC8CC(O)C(O)C(C)O8)C(O)C(C)O7)c(C)c(O)c6c5O)CC4[C@H](OC)[C@@H](O)C(C)=O)OC(C)C3O)OC(C)C2O)OC1C (some centres undefined),7.11% (active)
23,COC(=O)c1c2c(c(C)[n+]([O-])c1C)C(=O)C(NCc1ccccc1)=CC2=O,1.71% (active)
24,Oc1nc(NCc2ccccc2)sc1/C=C1\C=Nc2ncccc21,51.1%
25,C=C1C(=O)O[C@H]2[C@H]1CC/C(COC(=O)/C=C\C(=O)NCc1ccc(Cn3c(=O)sn(CCCCl)c3=O)cc1)=C\CC[C@@]1(C)O[C@@H]21,79.6%

# System: PC-3 prostate
# Assay: as above
# Conditions: 10 µM unless noted
row,Compound,growth
1,CCOC(=O)c1c(NC(=O)c2ccccc2)sc2c3c(ccc12)OCN(C)C3,21.7%
2,COc1ccc(NC(=O)c2ccc(Nc3ncnc4c3cnn4-c3cccc(F)c3)cc2)cc1,96.3%
3,COC(=O)c1c(C)nc(C)c2c1C(=O)C=C(NCc1ccccc1)C2=O,75.6%
4,CS(=O)(=O)Nc1cc(-c2ccc3ncnc(Nc4ccc5c(cnn5Cc5ccncc5)c4)c3c2)cnc1Cl,57.7%
5,S=c1ccnc[nH]1,100%
6,Cc1ccc(S(=O)(=O)c2nc(-c3ccccc3)oc2SCC(N)=O)cc1,85.6%
7,CN(C)Cc1ccc(NC(=O)c2cncc(C#Cc3cnc(N)c4ncccc34)c2)cc1C(F)(F)F,92.2%
8,COc1cc(/C=C/c2cn[nH]c2-c2ccc(C)cc2)cc(OC)c1OC,28.2%
9,CCOC(=O)C(CCN(C)C)c1ccccc1 (centres undefined),86.6%
10,O=C(/C=C/c1ccccc1)N(C1CCCCC1)C1CCCCC1,60.2%
11,CC1(C)CC[C@]23CC[C@]4(C)[C@H](CC[C@@H]5[C@@]6(C)CCNCC(C)(C)[C@@H]6CC[C@]54C)[C@H]2[C@H]1OC3,65.8%
12,Cc1nc2sc(C(=O)Nc3cccc4ccccc34)c(N)c2cc1C(=O)c1ccccc1,21.3%
13,Cc1ccc(O)c(NC(=O)c2cccc(Nc3ccnc(C(F)(F)F)c3)c2)c1,68%
14,N#CSc1c[nH]c2ccc(/C=C/C(=O)/C=C(O)/C=C/c3ccc4[nH]cc(SC#N)c4c3)cc12,12%
15,COC(=O)/C(CCC=C(C)C)=C1\[C@@H](OC(C)=O)C[C@@]2(C)[C@H]1C/C(=N/O)[C@H]1[C@@]3(C)CC/C(=N\O)[C@@H](C)[C@@H]3CC[C@@]12C,70.9%
16,Nc1cccc(-c2ccc(COc3ccc(CC4SC(=O)NC4=O)cc3)cc2)c1 (centres undefined),59.7%
17,CCOC(=O)c1cnn(CC(C)O)c1NC(=O)NCc1cccc(F)c1 (centres undefined),73.3%
18,O=S(Nc1ccccc1)c1ccc(Cl)cc1 (centres undefined),89.8%
19,CCOC(=O)C1=C(CC(O)c2ccc(OC)cc2OC)NC(=O)NC1c1ccccc1 (centres undefined),95.3%
20,CCn1cc(C(=O)O)c(=O)c2cc(F)c(N3CCN(CC(=O)Nc4ccccc4)C(C)C3)c(F)c21 (centres undefined),93.2%

row,Compound,growth
1,CCN(CC)c1ccc(-c2cc(-c3cc(OC)c(OC)c(OC)c3)nc(N3CCC(O)CC3)c2C#N)cc1,13.1%
2,C=C(C)[C@@H]1CC[C@]2(C)[C@H](C=CC3=C4C[C@@](C)(CO)CC[C@]4(C)CC[C@]32C)[C@@]1(C)CCCN,-34% (active)
3,CS(=O)/C(C#N)=C\C=C\c1cccc(Cl)c1 (centres undefined),30.6%
4,CC1=C(Cl)C(=O)c2cc(C)ccc2C1=O,89.6%
5,N#Cc1ccc(O)c(C2=NCC(c3ccc(-c4ccccc4)cc3)O2)c1 (centres undefined),25.5%
6,CC[C@H](Nc1nc(N)nc(C)c1C#N)c1nc2cccc(CN(C)c3ncc(C(=O)NO)cn3)c2c(=O)n1-c1ccccc1,14.6%
7,Cc1nc2ccccc2c(/C=C/c2ccc(F)cc2)c1C(=O)/C=C/c1ccccc1,29.8%
8,O=C(CN1C(=O)S/C(=C\C(Cl)=C\c2ccccc2)C1=O)NC1CCS(=O)(=O)C1 (centres undefined),80.9%
9,Nc1[nH]nc2nc(-c3ccccc3)n3c4ccccc4nc3c12,95.2%
10,CC(C)(C)OC(=O)CN1CCc2c(sc3ncnc(N4CCN(c5ccc(F)cc5)CC4)c23)C1,69.2%
11,N#Cc1nn(-c2cc(=O)[nH]c3ccc(Br)cc23)c(N)c1C#N,-86.9% (active)
12,O=c1oc2ccccc2cc1-c1nn(-c2ccccc2)cc1-c1nn[nH]n1,91.5%
13,COc1ccc(/C=N/NC(=O)Cn2c(-c3ccc(S(C)(=O)=O)cc3)nc3ccccc32)cc1,93.2%
14,CC(C)n1c2ccc(Br)cc2c2c3c(c4c5ccccc5ccc4c21)C(=O)NC3=O,89.8%
15,CCOC(=O)C1=C(c2ccccc2)N=C2N(c3ccccc3)N=C(C(C)=O)N2C1c1ccc(F)cc1 (centres undefined),89.4%
16,COC1C(O)CC(OC2CC(OC3CC(O[C@@H]4C(=O)c5c(cc6cc(OC7CC(OC8CC(O)C(O)C(C)O8)C(O)C(C)O7)c(C)c(O)c6c5O)CC4[C@H](OC)[C@@H](O)C(C)=O)OC(C)C3O)OC(C)C2O)OC1C (some centres undefined),16.9%
17,COC(=O)c1c2c(c(C)[n+]([O-])c1C)C(=O)C(NCc1ccccc1)=CC2=O,8.92% (active)
18,Oc1nc(NCc2ccccc2)sc1/C=C1\C=Nc2ncccc21,71.3%
19,C=C1C(=O)O[C@H]2[C@H]1CC/C(COC(=O)/C=C\C(=O)NCc1ccc(Cn3c(=O)sn(CCCCl)c3=O)cc1)=C\CC[C@@]1(C)O[C@@H]21,76.9%

# Source: PubChem BioAssay (NCI)
